± gives the standard deviation.

This test concerns RAW-Dual (murine macrophage reporter line). In words: IRF reporter (Lucia luciferase) activity fold change vs agonist alone; higher = enhanced IRF activity. The conditions noted are these: modulator concentration 10 µM; agonist: LPS 0.1 ug/mL. The procedure, abridged:
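RAW-Dual murine macrophage reporter cells were plated at 50 000 per well in 384-well plates, pin-transferred compound to 10 μM final, and pre-incubated for 1 hour at 37 °C before a PRR agonist was added and the cells incubated overnight. NF-κB activity was read from supernatant SEAP with QUANTI-Blue at 620 nm absorbance, and IRF activity from Lucia luciferase with QUANTI-Luc by luminescence. Each signal was expressed as fold change by dividing by the mean agonist-only control on the same plate. Two replicate plates were averaged, with errors obtained by propagation.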
With `CCCCNCCCCOc1ccc(C)cc1C(C)(C)C`, the IRF reporter was determined as 0.201 ± 0.056.
Turning to `Brc1ccc(-c2cc(-c3ccccc3)nc(N3CCOCC3)n2)cc1`, the IRF reporter was determined as 1.35 ± 0.25.
The figure for `O=C(c1ccc(Cl)cc1)c1ccc(N2CCOCC2)c([N+](=O)[O-])c1` is 1.62 ± 0.24.
As for `CC1CCN(c2nccnc2Oc2ccc(C(=O)N3CCN(c4ccc(F)cc4)CC3)cc2)CC1`, the IRF reporter amounted to 1.26 ± 0.18.
On to `Oc1c2c(nc3cc(-c4ccc(Br)cc4)nn13)CCS2`, for which the IRF reporter turned out to be 1.19 ± 0.16.
On to `Cc1nn2c(=O)c(Cc3ccccc3)c(C)[nH]c2c1-c1ccccc1`, for which the IRF reporter came out at 1.26 ± 0.074.
Turning to `CNCCC[C@]12CC[C@H](c3ccccc31)c1ccccc12` [Prestw-346], the IRF reporter is 1.41 ± 0.14.
Consider `CC(N)c1ccc(Nc2ncc3cc(-c4ccncc4)ccc3n2)cc1.Cl.Cl.Cl` (stereo not given), for which the IRF reporter is 0.28 ± 0.05.
Turning to `CCOc1ccc(S(=O)(=O)NC(C)(C)C)cc1C`, the IRF reporter stood at 1.38 ± 0.082.
Take `Cc1oncc1C(=O)Nc1ccc(C(F)(F)F)cc1`: the IRF reporter is 1.12 ± 0.29.
As for `O=C(O)c1ccccc1`, the figure is 1.46 ± 0.34; as for `CC(C)(C)C(O)/C=C/c1ccc2c(c1)OCO2` (stereo not given), 0.877 ± 0.16.
As for `COc1cccc(S(=O)(=O)NCc2sc(-c3ccccc3)nc2C)c1`, the figure is 1.11 ± 0.12; as for `CCOC(=O)c1cc(-c2ccccc2)sc1NC(=O)C(C)(C)C`, 1.3 ± 0.093; as for `CC(C)(O)C#Cc1ccccn1`, 1.11 ± 0.096.
As to `COc1ccc(CC(C)N2CCN(c3cccc(C)c3C)CC2)cc1OC` (stereo not given), the IRF reporter was determined as 1.75 ± 0.22.
As for `C[C@]1(O)C[C@@H](c2nc(-c3ccc4ccc(-c5ccccc5)nc4c3)c3c(N)nccn32)C1`, the figure is 0.971 ± 0.072.
As for `Cc1ccc(C2=NN3C(=N)C(=Cc4c[nH]c5ccccc45)C(=O)N=C3S2)cc1`, the figure is 1.38 ± 0.2; as for `CN1CCN(C2=C(Cl)C(=O)N(c3cccc(Cl)c3)C2=O)CC1`, 0.972 ± 0.053; as for `CC1CCc2nc(NC(=O)C3CCCN3S(C)(=O)=O)sc2C1` (stereo not given), 1.35 ± 0.27.
The figure for `C=CCn1c(SCC(=O)NCCN2CCOCC2)nc2sc3c(c2c1=O)CCC3` is 1.48 ± 0.11.
On to `CC1(C)CC(NC(=O)c2cccnc2-c2nc3ccccc3s2)CC(C)(C)N1`, for which the IRF reporter was determined as 1.06 ± 0.067.
With `CC(C)(C)C(=O)NCc1cccnc1-c1cccnc1`, the IRF reporter was 0.982 ± 0.061.
As for `COc1cc2c(cc1OC)C(=S)NC1(CCCC1)C2`, the figure is 1.04 ± 0.16; as for `COC(=O)c1ccccc1NC(=O)CCc1ccc(Oc2cc([N+](=O)[O-])cc([N+](=O)[O-])c2)cc1`, 1.03 ± 0.17; as for `CC(O)(CNC(=O)NCc1ccc(F)cc1)c1ccc(-c2ccccc2)cc1` (stereo not given), 1.32 ± 0.1.
For the molecule `CCn1c2ccccc2c2cc(CNCCc3ccc(OC)cc3)ccc21`, the IRF reporter was 0.556 ± 0.025.
As for `CN(C)c1nc(CNS(C)(=O)=O)nc(N2CCCCC2)n1`, the IRF reporter was found to be 1.03 ± 0.071.
Take `O=C(NCCC(CCO)c1ccccc1)c1cccc(Br)c1` (stereo not given): the IRF reporter was determined as 0.927 ± 0.18.
Regarding `CCn1c(C=Nn2cnnc2)nc2ccccc21`, the IRF reporter amounted to 0.903 ± 0.048.
The figure for `COc1c(O)cc(O)cc1O` is 0.985 ± 0.078.
As for `O=C(NN=Cc1c(O)ccc2ccccc12)c1ccncc1`, the figure is 1.26 ± 0.1; as for `COc1cc(C=NN2C(=O)c3cccc4cccc(c34)C2=O)cc(Br)c1OC`, 1.51 ± 0.29; as for `CC(=O)OCCN(CCOC(C)=O)c1c(C)[nH]c(=O)[nH]c1=O`, 1.52 ± 0.093.
For the molecule `CC(C)C(=O)c1c(C(C)C)nn2ccccc12`, the IRF reporter worked out at 0.938 ± 0.031.
Consider `Cn1c(=O)cc(N2CCC[C@@H](N)C2)n(Cc2cc(F)ccc2C#N)c1=O`, for which the IRF reporter came out at 0.971 ± 0.061.
Consider `Cc1onc(-c2ccccc2)c1-c1ccc(S(N)(=O)=O)cc1`, for which the IRF reporter is 1.02 ± 0.2.
For the molecule `CC(C)(C(=O)O)c1ccc(C(O)CCCN2CCC(C(O)(c3ccccc3)c3ccccc3)CC2)cc1.Cl` (stereo not given), the IRF reporter was 1.05 ± 0.48.
`COc1cccc(N2C(=O)CN(Cc3ccccc3)C3CS(=O)(=O)CC32)c1` (stereo not given): the IRF reporter stood at 0.237 ± 0.05.
As for `c1ccc(CCn2c(COc3ccccc3)nc3ccccc32)cc1`, the IRF reporter was determined as 1.24 ± 0.16.

The values above are taken from the supplement of paper PMC10646978.
